Compound activity deposited in PubChem BioAssay by National Center for Advancing Translational Sciences (NCATS).
aGlu spleen mod: inhibits or activates alpha-glucosidase in human spleen homogenate; P10253; Potency, µM (highest dose often 79.9 µM), for inactives: at the highest dose activity change, negative = inhibition, most hits filed as inhibitors; actives 0.006% (n = 240,000); human spleen homogenate, 4-MU-alpha-glucoside fluorescence;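 note: potency is the fitted concentration of half-maximal effect; 0% = enzyme with vehicle and -100% = no enzyme basal signal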
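Compounds were titrated against alpha-glucosidase in spleen homogenate at pH 5.0, with 1 mM 4-methylumbelliferyl substrate for 40 min at 37 C. Reactions were quenched with pH 10 NaOH/glycine and fluorescence measured.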
GAA glycogen: GAA glycogen-cleavage inhibition or activation. recombinant GAA, glycogen substrate, Amplex Red glucose oxidase fluorescence. actives 0.38% (n = 300,000). P10253. Potency, µM (highest dose often 76.4 µM), without a hit: top-dose activity change, negative = inhibition, most hits filed as inhibitors;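 note: potency is the fitted concentration of half-maximal effect; 0% = full enzyme reaction and -100% = no-enzyme basal signal; the screen sought inhibitors and activators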
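Natural-substrate format: glycogen cleavage by 4 nM human enzyme, glucose read by Amplex Red coupling (Ex 573, Em 610 nm). Normalized to enzyme and no-enzyme controls.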
GLA spleen mod: inhibits or activates alpha-galactosidase in human spleen homogenate | P06280 | human spleen homogenate, 4MU-alpha-Gal fluorescence, 40 min | Potency, µM (series often up to 80 µM), for inactives: at the top dose activity change, negative = inhibition, actives largely listed as inhibitors | actives 0.008% (n = 240,000) | AID 2107;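 note: potency is the fitted concentration of half-maximal effect; 0% = enzyme with vehicle and -100% = no enzyme basal signal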
Target sequence (P06280 32-429 limits assumed): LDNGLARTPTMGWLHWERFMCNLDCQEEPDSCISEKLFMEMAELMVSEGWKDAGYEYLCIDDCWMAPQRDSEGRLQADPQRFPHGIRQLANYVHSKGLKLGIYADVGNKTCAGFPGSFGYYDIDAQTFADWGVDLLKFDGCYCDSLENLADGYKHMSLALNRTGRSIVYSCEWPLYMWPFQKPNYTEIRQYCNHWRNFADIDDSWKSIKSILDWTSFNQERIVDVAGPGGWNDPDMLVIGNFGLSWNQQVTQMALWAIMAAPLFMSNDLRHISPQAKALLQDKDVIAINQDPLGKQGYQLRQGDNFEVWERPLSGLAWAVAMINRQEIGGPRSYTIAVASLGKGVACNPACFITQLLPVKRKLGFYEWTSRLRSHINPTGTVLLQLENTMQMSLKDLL
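Human spleen homogenate (1 ug) as enzyme source, 4-methylumbelliferyl-alpha-D-galactopyranoside 1 mM final, citrate/phosphate pH 5.0 with 0.01% Tween-20. Compounds 40 min at 37C, NaOH/glycine stop; fluorescence Ex 365/Em 440, Hill-fit AC50.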
GAA inh: blocks human lysosomal alpha-glucosidase; Potency, µM (doses to about 76.9 µM), without a hit: at the highest dose activity change, negative = inhibition, actives largely listed as inhibitors; P10253; AID 1466; actives 0.005% (n = 200,000); purified human GAA, 4-MU-alpha-glucoside fluorescence;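 note: potency is the fitted concentration of half-maximal effect; plate controls were uninhibited enzyme wells for no effect and no-enzyme background for full effect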
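qHTS format, compound range up to 77 uM. Human lysosomal enzyme at 4 nM, 400 uM 4-MU glucoside substrate, pH 5.0, 20 min room temperature; fluorescence after alkaline stop gives activity normalized to controls.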
N370S GC mod: N370S glucocerebrosidase modulation, Gaucher chaperone candidate | Potency, µM (series often up to 59.4 µM), without a hit: at the top dose activity change, negative = inhibition, usual class: inhibitors | AID 2101 | P04062 | N370S GC spleen homogenate, 4MU-glucoside fluorescence | actives 0.092% (n = 330,000);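 note: potency is the fitted concentration of half-maximal effect; 0% = full enzyme activity and -100% = no enzyme basal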
GLA inh pH 4.5: alpha-galactosidase A (human) inhibition, pH 4.5; P06280; purified enzyme, 4-MU-alpha-Gal fluorescence, pH 4.5; activity change, negative = inhibition, % at 105 µM; 230,000 tested, under 10 active; AID 1467;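 note: 0% = full activity with enzyme and -100% = basal without enzyme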
The depositor's hits bear a star; ? = inconclusive; nt = no result given; ! = a repeat was not active; [ ] = remark or other dose. Only some compounds are listed: those with a hit (about 0.43% of all), similar ones and a draw of the others. Calls come from the whole dose curve; as a rule, active = well fitted curve in the direction sought with a large enough effect; inconclusive = small, poorly fitted or top-dose-only effect, or another doubt; inactive = no such curve, though single readings can be large; an effect the other way counts as inactive or inconclusive.

SMILES | aGlu spleen mod | GAA glycogen | GLA spleen mod | GAA inh | N370S GC mod | GLA inh pH 4.5
CCOC(=O)C1CCCN(c2c(C(=O)c3ccc(OCC)cc3)cnc3ccccc23)C1 (stereo not drawn) | nt | 11.2µM* | nt | nt | nt | nt
O=C(CSc1cn(CCNC(=O)c2ccccc2F)c2ccccc12)Nc1ccc2c(c1)OCCO2 | nt | 7.8%[76.3 µM] | nt | nt | nt | nt
CC12CCC(C(=O)NNc3ccc([N+](=O)[O-])cc3)(OC1=O)C2(C)C (stereo not drawn) | -4.3% | ? | -4.2% | nt | -16.4% | -14.2
O=c1ccc2cc3ccoc3cc2o1 | 13.7% | -5.8%[76.3 µM] | -9.7% | nt | 3.5% | -2.6
CCCN1CCCC(c2cccc(S(C)(=O)=O)c2)C1 (stereo not drawn) | 8.1% | nt | -7.2% | nt | -9.9% | nt
C(=Nc1cccc2c(N=Cc3ccco3)cccc12)c1ccco1 | 6.6% | 14µM* | 7.4% | 1.5% | -6.7% | -15.2
Cc1ccccc1Nc1c(-c2ccccc2O)nc2sccn12 | nt | 11.2µM* | nt | nt | nt | nt
Cc1cccc(C)c1Nc1c(-c2ccsc2)nc2cccc(C)n12 | nt | -19.3%[76.3 µM] | nt | nt | nt | nt
Cc1cc(C)cc(N(CC(=O)Nc2ccc(C(F)(F)F)cc2)S(=O)(=O)c2c(C)[nH]c(=O)[nH]c2=O)c1 | nt | -26.0%[76.3 µM] | nt | nt | 2.24µM* | nt
CN1CCN(S(=O)(=O)c2cccc(C(=O)Nc3sc4c(c3-c3nc5ccccc5[nH]3)CCCC4)c2)CC1 | -10.5% | -3.4% | -12.0% | -1.9% | 11.2µM* | -0.6
COC(=O)c1c(C)sc(-c2c(-c3ccc4c(c3)OCCO4)[nH]c3c2c(=O)n(C)c(=O)n3C)c1O | nt | -0.1%[76.3 µM] | nt | nt | nt | nt
Cc1c(NC(=S)N/N=C/c2ccc(O)cc2)c(=O)n(-c2ccccc2)n1C | -18.0% | 7.03µM* | -5.4% | ? | 8.5% | -7.7
CSc1ccc2c(c1)C(N1CCN(C)CC1)Cc1ccccc1S2 (stereo not drawn) | 5.0% | 7.1% | 16.7% | nt | 17.8µM*! | -5.1
Cc1c(N=Cc2ccc(Cl)o2)c(=O)n(-c2ccccc2)n1C | 2.2% | 4.47µM* | 5.0% | -9.1% | 1.1% | -24.1
O=C1Nc2ccccc2/C1=N\N=C\c1ccc(O)c(O)c1 | -14.5% | 6.31µM* | 2.2% | -14.0% | -0.5% | 0.2
Cc1cc(NC(=O)CN2CCN(S(=O)(=O)c3ccc(Cl)cc3)CC2)no1 | -4.1% | 0.6% | 0.9% | -6.4% | -3.4% | 2.3
Cc1c(N=Cc2ccco2)c(=O)n(-c2ccccc2)n1C | -15.1% | 10µM* | -4.0% | 3.0% | 11.3% | 7.6
O=C1NN(c2ccc(Br)cc2)C(=O)/C1=C\c1ccc(O)cc1O | nt | 8.91µM* | nt | nt | ? | nt
C#Cc1ccc2c(c1)C(=O)N(C)Cc1c(C(=O)OCCCOC(=O)c3ncn4c3CN(C)C(=O)c3cc(C#C)ccc3-4)ncn1-2 | -4.9% | nt | -3.9% | nt | 4.3% | nt
Oc1ccc(/C=N/NC(=S)N/N=C/c2ccc(O)cc2)cc1 | 1.9% | 3.55µM* | -16.0% | 4.7% | -3.9% | 2.8
CCOc1ccc2c(c1)-c1c(ssc1=S)C(C)(C)N2 | ? | 20µM* | -10.2% | -3.3% | -3.8% | -6.3
COC(=O)[C@H]1[C@@H]2C[C@H]3c4[nH]c5ccccc5c4CCN3C[C@@H]2CC[C@@H]1O | 0.4% | nt | 4.9% | nt | 8.7% | -1.8
C#CCOCCOCCOCCNc1nc(N2CCN(C(=O)CCCCCCCCCCNC(=O)[C@H]([C@@H](C)CC)n3cc(CCCCCN)nn3)CC2)nc(N2CCN(C(=O)CCCCCCCCCCNC(=O)[C@H]([C@@H](C)CC)n3cc(CCCCN=C(N)N)nn3)CC2)n1 | nt | nt | nt | nt | 17.8µM* | nt
CC1=NNC(=O)C1C(c1cccc(O)c1)C(C#N)C#N (stereo not drawn) | -2.0% | -13.0% | 0.8% | nt | 6.7% | -4.1
CCCCCCCCCCOc1cc(OCCCCCCCCCC)cc(N(CC(=O)O)CC(=O)O)c1 | 2.5% | nt | -4.1% | nt | -10.5% | nt
SMILES | aGlu spleen mod | GAA glycogen | GLA spleen mod | GAA inh | N370S GC mod | GLA inh pH 4.5
Cc1ccc(N(CC(=O)Nc2ccc(Br)c(C)c2)S(=O)(=O)c2c(C)[nH]c(=O)[nH]c2=O)cc1 | nt | -14.0%[76.3 µM] | nt | nt | 11.2µM* | nt
O=C1NN(c2cccc(Br)c2)C(=O)/C1=C\c1ccc(O)cc1 | nt | 0.6% | nt | nt | -5.6% | nt
Nc1n[nH]c2ccccc12 | -23.7% | 3.55µM* | -3.8% | -3.3% | 6.8% | -17.1
CCOc1cc(/C=C/c2cc(C(F)(F)F)[nH]c(=O)n2)ccc1O | -4.5% | 7.88µM* | 2.7% | -8.6% | -15.6% | -9.7
c1ccc(-c2nc3ccccn3c2NCc2ccc3c(c2)OCO3)cc1 | 6.3% | 24.9µM* | 12.4% | 8.2% | ? | -27.8
COc1ccc(N=C2C(=O)Nc3ccccc32)cc1 | 0.8% | ? | 9.6% | 4.5% | 6.7% | -6.2
CCCC[C@H](NC(C)=O)C(=O)N[C@H]1CC(=O)NCCCC[C@@H](C(N)=O)NC(=O)[C@H](Cc2c[nH]c3ccccc23)NC(=O)[C@H](CCCN=C(N)N)NC(=O)[C@@H](Cc2ccccc2)NC(=O)[C@H](Cc2cnc[nH]2)NC1=O | 2.8% | nt | 13.2% | nt | -1.1% | nt
COc1ccc(OC)c(S(=O)(=O)Nc2ccc(O)c3ccccc23)c1 | -6.7% | 14.1µM* | 1.2% | -1.6% | 19.0% | 2.4
C=CCc1c(C)nc(-c2ccccc2)nc1N/N=C(\C)c1ccccc1 | -0.6% | ? | 5.5% | 5.1% | 10µM* | -1.2
COC(=O)c1cc(Oc2ccc(C(=O)OC)cc2N)cc(C(=O)OC)c1 | -2.6% | -8.0% | -2.1% | 3.8% | 2.8% | 0.3
C#CCOCCOCCOCCNc1nc(N2CCN(C(=O)CCCCCCCCCCNC(=O)Cn3cc(CCCCCN)nn3)CC2)nc(N2CCN(C(=O)CCCCCCCCCCNC(=O)[C@H]([C@@H](C)CC)n3cc(CCCCN=C(N)N)nn3)CC2)n1 | nt | nt | nt | nt | 17.8µM* | nt
COc1cc(OC)cc(C2=Nn3c(nnc3-c3ccccc3OC)SC2)c1 | -7.0% | nt | 7.1% | nt | 0.0% | nt
